Results reported in PubChem BioAssay (Tox21).
Records with an inconclusive call do not appear. Some compounds were tested as several samples or in several runs, with calls that do not always agree. Active and inactive are the calls of the source. Calls come from the whole dose curve; as a rule, active = well fitted cell-killing curve with a large enough effect in the repeat runs; inconclusive = weak or mixed curves, or effect the other way; inactive = no such curve, though single readings can be large or run the other way.

Assay: qHTS assay to identify small molecule agonists of the vitamin D receptor (VDR) signaling pathway - cell viability counter screen (AID 743224); note: nearly all actives have a fitted effect of over 50% in size
Details: VDR-bla HEK293T viability, CellTiter-Glo luminescence, 16 h; series mostly up to 62.6 µM; activity change, negative = cytotoxicity: at the top concentration
Text: U.S. Tox21 Program National Center for Advancing Translational Sciences [NCATS] NIH Chemical Genomics Center [NCGC] U.S. Environmental Protection Agency [EPA] National Institutes of Environmental Health Sciences [NIEHS] National Toxicology Program [NTP] U.S. Food and Drug Administration [FDA] Tox21 Assay Overview: The vitamin D receptor (VDR), a member of nuclear hormone receptor superfamily, plays a critical role in calcium homeostasis and bone metabolism. It is also involved in cell differentiation and growth, and thrombogenicity. […] The cytotoxicity of the Tox21 compound library against the VDR-bla cell line was tested in parallel by measuring the cell viability using CellTiter-Glo assay (Promega, Madison, WI) in the same wells.
Tox21 Assay Protocol Summary: VDR-bla cells were dispensed at 2,000 cells/6 uL/well into black wall/clear-bottom 1536-well plates using a Multidrop Combi (Thermo Fisher Scientific, Waltham, MA) dispenser. After the assay plates were incubated at a 37C and 5% CO2 for 4 h, 23 nL of compounds dissolved in DMSO, positive controls or DMSO only was transferred to the assay plate by a Pintool station (Kalypsys, San Diego, CA). The plates were incubated at 37C and 5% CO2 for 16 h. After 1 uL of LiveBLAzerTM B/G FRET substrate was added using a Bioraptr Flying Reagent Dispenser (FRD) workstation (Beckman Coulter, Indianapolis, IN, USA), the plates were incubated at room temperature for 2 h, and fluorescence intensity was measured by an Envision plate reader (PerkinElmer, Shelton, CT). For cell viability readout that measures cytotoxicity, 3 ul/well of CellTiter-Glo reagent was added into the assay plates using a FRD. After 30 min incubation at room temperature, the luminescence intensity in the plates was measured using a ViewLux (PerkinElmer) plate reader.
% is set by controls: 0 for no effect and ±100 for the full control effect; potency is the fitted concentration of half-maximal effect.

Compound	activity change, negative = cytotoxicity	Potency
CC1(C)CO[C@@H](CC(=O)O)CN1	12.4% (inactive)	
CN(C(=O)c1c(O)c2ccccc2n(C)c1=O)c1ccccc1	11.6% (inactive)	
CN1CCC(=C2c3ccccc3CC(=O)c3sccc32)CC1	8.16% (inactive)	
COC(=O)C1=C(C)NC(C)=C(C(=O)OC)C1c1ccccc1[N+](=O)[O-]		39 µM (active) and inactive
CCCCC/C=C\CCC=O	-12.7% (inactive)	
Cc1[nH]c(=O)c(C#N)cc1-c1ccc2nccn2c1	2.64% (inactive)	
COCCc1ccc(OCC(O)CNC(C)C)cc1 (stereo not given)	9.11% (inactive)	
c1cnc(N2CCN(Cc3ccc4c(c3)OCO4)CC2)nc1	6.41% (inactive)	
C1CN(CCOCCN2CCOCC2)CCO1	-0.646% (inactive)	
O=C(O)c1ccccc1OP(=O)(O)O	-7.52% (inactive)	
FC(F)OC(Cl)C(F)(F)F (stereo not given)	0.451% (inactive)	
CC(C)(C)c1nnc(NS(=O)(=O)c2ccccc2)s1	-11.4% (inactive)	
CCCN(CCC)CCc1cccc2c1CC(=O)N2	14.3% (inactive)	
CCc1nccnc1CC	-2% [at 29.1 µM] (inactive)	
Nc1ccccc1S(=O)(=O)O	20.5% (inactive)	
COCCCOCCCOC	4.09% (inactive)	
CC(C)(C)c1ccc(O)c(O)c1		25.4 µM (active)
CCOC(=O)C(=O)OCC	1.96% (inactive)	
COC(=O)c1ccc(C)cc1C1=NC(C)(C(C)C)C(=O)N1 (stereo not given)	2.31% (inactive)	
CCn1ccnc1CC1COc2ccccc2O1 (stereo not given)	-0.586% (inactive)	

Compound	activity change, negative = cytotoxicity	Potency
CC(=O)N(CC(O)CO)c1c(I)c(C(=O)NCCO)c(I)c(C(=O)NCC(O)CO)c1I (stereo not given)	-1.94% (inactive)	
C=C(C)C(=O)OCCCCCCCC(C)C	-1.94% [at 81.1 µM] (inactive)	
CCCCCCCCCCCCCCCCC	-11.9% (inactive)	
NS(=O)(=O)c1cc(C(=O)O)cc(N2CCCC2)c1Oc1ccccc1	4.91% (inactive)	
O=C1NC(=O)[C@@]2(CCOc3ccc(F)cc32)N1	12.6% (inactive)	
CC(C(=O)O)c1ccc(CC2CCCC2=O)cc1 (stereo not given)	3% (inactive)	
COC(=O)c1cc(C(=O)OC)cc(S(=O)(=O)O)c1	-0.493% (inactive)	
NS(=O)(=O)c1cc(C(=O)NN2C[C@H]3[C@H]4CCC(C4)[C@H]3C2)ccc1Cl	1.6% (inactive)	
CC[N+](C)(C)c1cccc(O)c1	27.1% (inactive)	
O=C(O)CCCl	-2.2% [at 81.1 µM] (inactive)	
CCC(=O)OC(C)c1ccccc1 (stereo not given)	10.5% (inactive)	
COC(=O)CCSCCC(=O)OC	0.678% (inactive)	
CC/C=C\CC/C=C/CO	-0.0648% (inactive)	
Oc1ccc(C2CNCCc3c2cc(O)c(O)c3Cl)cc1 (stereo not given)	-1.96% (inactive)	
CCCCCOC(=O)CCCCC	1.76% (inactive)	
CCOC(=O)c1c(C)n(C)c2ccc(O)cc12	4.24% (inactive)	
CC(=O)OCC(=O)[C@@]1(O)CC[C@H]2[C@@H]3CCC4=CC(=O)CC[C@]4(C)[C@H]3C(=O)C[C@@]21C	10.7% (inactive)	
Cc1ccc(Cl)cc1Cl	-3.95% (inactive)	
CN(C)CCCSc1ccccc1NC(=O)/C=C/c1ccccc1	-10.8% (inactive)	
CCCCCCCCCCCC	-2.97% (inactive)	
